# Experimental data reported in publication PMC8159961, “Exploring protein hotspots by optimized fragment pharmacophores” (Nature Communications, 2021).
# Biological target: histone methyltransferase SET domain containing 2 (SETD2) (Homo sapiens, UniProt Q9BYW2)
# Assay: primary screen, binary call; higher = more effect of the substance; call rule not given here
# Experimental: The Chemiluminescence assay evaluates SETD2 specific tri -methylation activity towards histone H3K36. The kit consist s of recombinant SETD2, S-adenosylmethionine and a specific H3K36me3 antibody and was performed according to the manufacturer’s protocol (Catalo g- No. 52060, https://bpsbioscience.com/setd2 -chemiluminescent-assay-kit-52060). Values were blank corrected and normalized . Enzymatic activities were calculated relative to the positive control of the kit (full enzymatic activity) and to the known SET doma in inhibitor Sinefungin28 used as negative control (complete enzymatic activity inhibition). Compounds used were diluted in DMSO.
# Chain of histone methyltransferase SET domain containing 2 (SETD2) (Q9BYW2 whole entry, looked up, the tested form may be a part): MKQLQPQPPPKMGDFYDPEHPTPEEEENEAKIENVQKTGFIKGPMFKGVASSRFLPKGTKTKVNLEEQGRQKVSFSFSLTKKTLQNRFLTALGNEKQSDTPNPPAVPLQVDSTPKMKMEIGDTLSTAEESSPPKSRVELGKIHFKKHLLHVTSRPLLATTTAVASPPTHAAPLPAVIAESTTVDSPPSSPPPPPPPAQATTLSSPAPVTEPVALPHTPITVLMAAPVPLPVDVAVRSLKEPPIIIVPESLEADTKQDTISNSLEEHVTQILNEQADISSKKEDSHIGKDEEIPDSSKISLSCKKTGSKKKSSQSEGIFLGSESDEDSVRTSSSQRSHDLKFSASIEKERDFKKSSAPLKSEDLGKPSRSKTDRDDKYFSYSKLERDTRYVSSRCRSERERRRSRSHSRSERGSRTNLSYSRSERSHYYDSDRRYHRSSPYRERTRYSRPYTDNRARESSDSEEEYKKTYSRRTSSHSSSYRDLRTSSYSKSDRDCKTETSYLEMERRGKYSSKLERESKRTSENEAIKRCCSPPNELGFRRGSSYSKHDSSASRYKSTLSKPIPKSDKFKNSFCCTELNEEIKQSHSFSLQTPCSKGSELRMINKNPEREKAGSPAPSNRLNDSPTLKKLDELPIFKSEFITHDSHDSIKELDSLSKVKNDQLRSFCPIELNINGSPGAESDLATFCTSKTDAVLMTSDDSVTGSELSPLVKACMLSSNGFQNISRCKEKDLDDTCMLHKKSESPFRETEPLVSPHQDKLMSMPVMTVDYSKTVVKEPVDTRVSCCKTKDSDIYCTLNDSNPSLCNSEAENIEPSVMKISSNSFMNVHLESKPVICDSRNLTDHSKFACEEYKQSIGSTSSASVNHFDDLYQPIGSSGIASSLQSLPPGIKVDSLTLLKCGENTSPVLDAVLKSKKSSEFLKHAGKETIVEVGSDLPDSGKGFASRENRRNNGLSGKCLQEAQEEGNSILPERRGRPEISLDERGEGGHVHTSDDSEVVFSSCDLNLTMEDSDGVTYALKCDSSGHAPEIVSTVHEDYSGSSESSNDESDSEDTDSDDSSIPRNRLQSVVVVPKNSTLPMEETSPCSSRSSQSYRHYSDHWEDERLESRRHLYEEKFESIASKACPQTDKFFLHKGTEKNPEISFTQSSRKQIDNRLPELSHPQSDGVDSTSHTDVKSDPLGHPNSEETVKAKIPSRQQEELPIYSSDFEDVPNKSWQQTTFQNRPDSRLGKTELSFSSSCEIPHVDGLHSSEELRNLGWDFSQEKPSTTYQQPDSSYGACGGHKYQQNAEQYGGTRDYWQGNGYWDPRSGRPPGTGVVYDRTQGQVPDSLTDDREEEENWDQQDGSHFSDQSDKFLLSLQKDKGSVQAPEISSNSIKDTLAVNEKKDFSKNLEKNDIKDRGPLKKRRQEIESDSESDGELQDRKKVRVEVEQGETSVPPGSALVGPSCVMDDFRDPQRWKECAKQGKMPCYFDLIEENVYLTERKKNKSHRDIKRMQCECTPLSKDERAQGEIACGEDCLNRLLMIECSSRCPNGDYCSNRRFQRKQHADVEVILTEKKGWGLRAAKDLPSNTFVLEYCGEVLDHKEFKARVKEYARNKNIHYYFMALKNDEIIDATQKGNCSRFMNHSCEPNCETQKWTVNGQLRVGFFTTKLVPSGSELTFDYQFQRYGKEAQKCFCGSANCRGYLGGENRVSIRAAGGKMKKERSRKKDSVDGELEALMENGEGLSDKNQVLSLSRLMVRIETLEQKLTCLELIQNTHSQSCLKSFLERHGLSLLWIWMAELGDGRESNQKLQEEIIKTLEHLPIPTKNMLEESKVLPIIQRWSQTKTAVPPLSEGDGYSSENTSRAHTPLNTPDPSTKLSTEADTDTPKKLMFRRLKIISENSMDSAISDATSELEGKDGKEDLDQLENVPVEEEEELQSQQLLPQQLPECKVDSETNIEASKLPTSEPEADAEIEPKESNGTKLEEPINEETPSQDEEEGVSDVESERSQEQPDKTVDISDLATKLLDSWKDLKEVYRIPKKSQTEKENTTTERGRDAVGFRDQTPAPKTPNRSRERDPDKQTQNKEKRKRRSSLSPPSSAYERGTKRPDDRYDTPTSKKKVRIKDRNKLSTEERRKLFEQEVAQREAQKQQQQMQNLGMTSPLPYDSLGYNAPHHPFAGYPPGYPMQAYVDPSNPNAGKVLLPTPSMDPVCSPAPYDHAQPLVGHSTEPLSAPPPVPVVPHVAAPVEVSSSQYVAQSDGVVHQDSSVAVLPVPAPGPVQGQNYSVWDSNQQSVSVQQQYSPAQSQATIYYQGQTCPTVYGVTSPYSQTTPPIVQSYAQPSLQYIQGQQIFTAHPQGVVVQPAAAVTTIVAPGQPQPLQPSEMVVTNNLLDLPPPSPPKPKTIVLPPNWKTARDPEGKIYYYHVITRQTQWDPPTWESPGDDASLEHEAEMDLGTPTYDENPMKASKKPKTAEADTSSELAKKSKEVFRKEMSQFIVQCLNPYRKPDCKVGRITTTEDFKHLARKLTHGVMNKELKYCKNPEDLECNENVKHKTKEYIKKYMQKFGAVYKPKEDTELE
row,Compound,SETD2
1,COc1ccccc1N1CCNCC1,0 (inactive)
2,Nc1ccc(-c2ccccc2)cc1C(=O)O,0 (inactive)
3,CC(CN)N1CCc2sccc2C1 (stereo not shown),0 (inactive)
4,O=C1NC(=O)/C(=C\c2cccs2)N1,1 (active)
5,O=C1NC(=O)C2(CCc3ccccc32)N1 (stereo not shown),0 (inactive)
6,N[C@H]1c2ccccc2C[C@H]1CO,0 (inactive)
7,c1ccc(Nc2nncs2)cc1,0 (inactive)
8,c1ccc(-c2ccncc2)cc1,0 (inactive)
9,COc1ccccc1C1CCNCC1,0 (inactive)
10,CS(=O)(=O)c1ccc(OC(F)(F)F)cc1,0 (inactive)
11,O=C(O)CC1CCC(=O)N1 (stereo not shown),0 (inactive)
12,CN(C)c1cc(CN)ccn1,0 (inactive)
13,Oc1ccccc1N1CCCCC1,0 (inactive)
14,O=C(c1ccccc1)N1CCC(CO)CC1,0 (inactive)
15,Cn1nc(C(F)(F)F)cc1O,0 (inactive)
16,NC(=O)N1CCC(C(=O)O)CC1,0 (inactive)
17,CC1CCc2sc(C(=O)O)cc2C1 (stereo not shown),1 (active)
18,CCc1ccc(NC2=NCCCS2)cc1,0 (inactive)
19,COC(=O)c1c(C)nc(C2CC2)[nH]c1=O,0 (inactive)
20,Nc1ccc(SC(F)F)cc1,0 (inactive)

row,Compound,SETD2
1,COc1ccc(C2=CCNCC2)cc1,0 (inactive)
2,O=C(NC1CC1)c1ccccc1O,0 (inactive)
3,Cc1ccc(C)n1Cc1ccccc1Cl,0 (inactive)
4,O=C1CCN(c2ccccn2)CC1,0 (inactive)
5,CCN(CC)c1cccc(C)c1,0 (inactive)
6,Oc1ccc(C2CCNCC2)cc1,0 (inactive)
7,c1ccc2oc(C3CCCNC3)nc2c1 (stereo not shown),0 (inactive)
8,O=C(CN1CCNCC1)c1ccccc1,0 (inactive)
9,CC1(C)OC(=O)c2cc(Br)c(O)cc2O1,0 (inactive)
10,O=C(c1ccccc1F)N1CCNCC1,0 (inactive)
11,O=c1[nH]c2c(s1)CCC2,0 (inactive)
12,Fc1ccc2c(C3CCNCC3)c[nH]c2c1,0 (inactive)
13,O=C1CCC(=O)N(c2ccccc2)N1,0 (inactive)
14,Cc1nccn1Cc1cccc(C#N)c1,0 (inactive)
15,C1=C[C@H]2O[C@@H]1c1ccccc12,0 (inactive)
16,O=C(O)c1cnc(-c2ccccc2)s1,0 (inactive)
17,N#CCCN1CCc2ccccc21,0 (inactive)
18,O=C(c1ccncc1)N1CCNCC1,0 (inactive)
19,O=C(O)C1CCCN(C(=O)N2CCCC2)C1 (stereo not shown),0 (inactive)
20,Brc1ccc(-c2ccon2)cc1,0 (inactive)
